From PubChem BioAssay AID1508600 (Functional Genomics Laboratory (NCATS/FGL), 2020)
In all, about 53,000 sequences went through this assay and about 3,700 (7%) were called active.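 Rule for the calls: active = gene knockdowns whose robust z-score for IL-1 alpha signal is at least 2 or at most -2, so actives lie on both sides; inactive = the rest.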 Shown is part of a subset that was picked to be rich in actives.

assay: Components of the Cytosolic LPS Sensing Pathway: Gene Identification via Genome-wide siRNA Screen; settings: RAW264.7 macrophages, IL-1a HTRF, actives lie on both sides, screened at 100 nM (by protocol), cells primed 5 h with Pam3CSK4 first;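 note: robust z of the log signal after scaling to non-targeting control siRNA wells of the plate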
How it was run: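 Mouse macrophage line RAW264.7 is transfected with siRNA (100 nM final), grown 48h, primed with TLR ligand Pam3CSK4 5 h and given intracellular LipidA 24 h. IL-1a in supernatant is read by HTRF and viability by luminescence.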

z-score, inactive:
GCAGAAAAGGUCUACGUGCTT against Azgp1 1.8
GGUUCAGAAGUCUAUGUCUTT against Ufsp1 0.866
GGCUUAAGGACAAGAAGAUTT against Gsn -0.747
GGAUCUCUAUAGCAUCGUGTT against Col18a1 0.249
GCUGAGGAAAUGCGAAGUCTT against Tmem98 0.0406
GCUCAAAUUGAGUCCUUAUTT against Ccdc122 -0.548
CCAAUCAACCCUCUAAGCATT against Nphp4 0.576
GCGACGGAAGUCUUUAUUATT against Nostrin -0.163
GGCUGCACAAAACGAGAUCTT against Tcirg1 -0.0738
GGAUCUUUACAUCUCUAACTT against Krtap31-1 1.58
GCAGGUUGAACGACAGCGUTT against Dph5 -0.349
GGAUACUCGGGAUCUAGUATT against Anxa11 -1.44
CCUCAACCGGCAGUUCUUGTT against Uba2 -0.574
GGUAAAUGGUUUAACUACGTT against Tmem117 -0.68
CCGCCUGGAUAAUUAUGAUTT against Cltc 0.309
GGCUCUGACCAAGAAUGAUTT against Cpsf1 1.27
GCACUCAAGGUUUUACUGUTT against Satb1 -0.356
GCAAGGAUCCACGCUUUUCTT against Ckmt2 1.34
GGAUCCAGACACCUCAAGATT against Vxn 0.702
GGCUUUGUCUUGAAUGGCUTT against Adgre1 -1.11
CGACAUUUGUGUUAACCAUTT against Gprc5c -0.483
GGAAGAGGAGAAGAAAAAGTT against Syf2 -1.25
GGGAAAAUUCCAGAAUUGUTT against Serpinb9c -1.37
GGCUAUGUCUGUUUCCUUUTT against Defa-rs10 0.963
GCCCACGAGCCUCAUGGACTT against Sts -0.805
CGAGCAAGCUUCUACAUACTT against AI182371 0.438
CCAAUUGGAAGAAUCCAGGTT against Gsdmc3 -0.542
GGAGAAAGCUCAGCAUACATT against Usp3 -0.484
CCUUUGGUAAUCUCCAAAATT against Amph 0.862
GGAGCAGAAGUCAAUCAGGTT against Myo1b 0.419
GCAAUUCAGGUUUACUACATT against Fgg 0.00733
GGAACAUUUUGGAAAUGACTT against Fbxo25 -0.625
GGGAAGAAAUAUGUUAGAUTT against Pip4p2 0.92
GGAGUUUUGAAUAAACCAATT against Tmc7 -0.2
GAGAUGUCCGAAAUGCCAATT against Smco4 1.73
GCGGAUUCAGCUGAUGAUGTT against Sash1 -1.32
GGAACCUUCAGAGCGACUUTT against Trib3 0.224
GGGACUUGAUCUCCUGAGUTT against Krtap4-2 -0.223
GGUAUUUUUCAUGGCUCUCTT against Olfr305 -0.0328
GUACACCAGUGGAAGCACATT against Sprr2b -1.91
GGAAGCGUAAAUAAGUGUCTT against Emp2 0.772
GGUCAUCGGGUAAUUAAUCTT against Rad52 -0.618
GGAAAGUGUUGUCAAAAGATT against Olfr125 -0.386
GGGAGUGCCUUUAAAACACTT against Satb1 0.882
GCCUCUUAUUUGGUUACGATT against Best3 0.605
GGAAUAUUUUGCUUGUGUGTT against Dnmt3a -0.925
GGCCUGAAGCAGCUUAUCUTT against Chad -1.56
GCUACAGGUCAAUGUCGUGTT against Tcte2 -1.61
GGAGGCUGUUGUGGAUCUUTT against Acin1 1.03
CCACCCUCUUCAUAACAGUTT against Med27 -0.82
GGCUGUCAGAACCAACUACTT against Tshb 0.214
GCCUCUUCGAACUCACUAUTT against St6galnac3 -0.807
GGAUGUGUCAGAAAAGUUATT against Lars2 0.641

z-score, active:
GCUGAAGUUCGUACCCUACTT against Osbp2 -2.42
CCGUGAUCCCUUUUCACCATT against 6030445D17Rik -2.26
GCAACAAGUGUUGGACUCATT against Tob2 -2.04
GGGUUUAGAGACCCUGAGATT against Klc2 -2.09
GGAAAAGGUCAUUAUCAUUTT against Hsf3 -2.11
GGGCAUGAAAGAAUUCUUATT against D130040H23Rik -2.83
GGAGGGACACAGAGAUUACTT against Auh 5.05
GCCAUGACCAUCUUUCUCUTT against Olfr1413 -3.03
GCCAUUUCUUAUCAAGUGGTT against Laptm4a -2.63
GGAACAAGCAAGUCAAACATT against Olfr770 2.24
GGAAGCUGCUUUUCUAAAUTT against Il7 2.92
GCCAAACGUGGGUUUGAUATT against Ccna1 4.74
GGCCAAGAUUAGAUUGCUUTT against Senp2 2.57
GAAUCCCUUCGAGUACGACTT against Fxyd2 3.17
CCCAGGUCCUACCUUCUUUTT against Ppcdc -2.1
CGAUUUGCAGCCCUCAUGATT against Inka1 -2.27
